Laboratory results as given in PubChem BioAssay (Tox21).
Where “and” joins values, the source holds several entries; their conditions need not be identical. Identical values can stand only once. Records with an inconclusive call do not appear. Where a call stands in place of a potency, no number is given. A structure can be active in one record and inactive in another. Calls of active or inactive are those of the source. Calls follow the shape of the dose curve; as a rule, active = well fitted activation curve with a large enough effect in the repeat runs; inconclusive = weak or mixed curves; inactive = flat fitted curve, though single readings scatter.
Potency is read from the fitted curve at half-maximal effect.

Assay: A CellTox Green Cytotoxicity Assay to monitor cytotoxicity in HepG2 cells - 16 hour (AID 1224876); also: nearly all actives have a fitted effect of over 45% in size
Conditions: CellTox Green fluorescence; series mostly up to 76.8 µM
Excerpt: National Center for Advancing Translational Sciences [NCATS]
NIH Chemical Genomics Center [NCGC]
U.S. Environmental Protection Agency [EPA]
National Institutes of Environmental Health Sciences [NIEHS]
National Toxicology Program [NTP]
Cell-based models are critical for drug discovery. Determining the natural cytotoxic effects resulting from test compounds is an essential research activity. A CellTox Green Cytotoxicity Assay to monitor cytotoxicity in real time of continues cell culture during 40 hours of the compound treatment was used to screen Tox21 10K library compounds in HepG2 cells. CellTox Green Cytotoxicity Assay is a nonlytic, homogeneous, biofluorescent method to measure cytotoxicity in cell culture after experimental manipulation. The assay system uses a proprietary asymmetric cyanine dye that is excluded from viable cells but preferentially stains the dead cell's DNA. […] Viable cells produce no appreciable increases in fluorescence. Therefore, the fluorescence signal produced by the binding interaction with dead cell DNA is proportional to cytotoxicity.
The mixture of HepG2 cell suspension and reagents were dispensed at 600cells/6 ul/well in 1536-well tissue culture treated black solid bottom plates using a Multidrop dispenser. After the assay plates were incubated at a 37 C/5% CO2 incubator for 5 hours, 23 nL of compounds dissolved in DMSO, positive and negative controls was transferred to the assay plate by a pintool work station. The plates were incubated at 37 C for 40 hours. The fluorescence intensity were measured at 0h, 8h, 16h, 24h, 32h and 40h time points using ViewLux plate reader during compound treatment.
With CSc1ccc(/C=C2/C(C)=C(CC(=O)O)c3cc(F)ccc32)cc1 the Potency was “inactive”.
For CCCCN(CCCC)C(=O)N(CCCC)CCCC, the Potency was “inactive”.
In the case of [Cl][Bi]([Cl])([c]1ccccc1)([c]1ccccc1)[c]1ccccc1, the Potency was 10.9 µM (active).
For Cc1cc(O)c(C(C)(C)C)cc1C(C)(C)C, the Potency was 21.9 µM (active).
In the case of CN(C)CCCOC1(Cc2ccccc2)CCCCCC1, the Potency was “inactive”.
In the case of CCOC(=O)/C=C(C)/C=C/C=C(C)/C=C/c1c(C)cc(OC)c(C)c1C, the Potency was “inactive”.
With CCN(C(=O)c1cc(C)cc(OC[C@H](C)Nc2ccncc2)c1)C(C)C the Potency was “inactive”.
In the case of C[n+]1cc2c3c(ccc2c2ccc4cc5c(cc4c21)OCO5)OCO3, the Potency was 0.585 µM (active).
For Cc1ccc2oc(CN(Cc3ccccc3)C(=O)Nc3c(F)cc(F)cc3F)c(-c3ccc(Cl)cc3)c2c1, the Potency was “inactive”.
For O=C(c1ccc(F)cc1)C1CCN(CCn2c(=O)[nH]c3ccccc3c2=O)CC1, the Potency was “inactive”.
For COc1cc(/C=C/C(=O)O[C@H]2CC[C@]34C[C@]35CC[C@]3(C)[C@@H]([C@H](C)CCC=C(C)C)CC[C@@]3(C)[C@@H]5CC[C@H]4C2(C)C)ccc1O, the Potency was “inactive”.
In the case of CC(C)(C)c1ccc(C(=O)O)cc1, the Potency was “inactive”.
With CCC1OCC(COc2ccc(Oc3ccccc3)cc2)O1 (stereo not given) the Potency was “inactive”.
With CCN(CC)CCNC(=O)c1c(C)[nH]c(/C=C2\C(=O)Nc3ccc(F)cc32)c1C the Potency was 21.3 µM (active).
For CC(C)(C)c1ccc(C(=O)CCCN2CCC(OC(c3ccccc3)c3ccccc3)CC2)cc1, the Potency was 23.9 µM (active).
With Cn1cc(C(=O)[C@@H]2CCc3nc[nH]c3C2)c2ccccc21 the Potency was “inactive”.
With O=C(Oc1ccccc1)c1ccccc1C(=O)Oc1ccccc1 the Potency was “inactive”.
For Cc1ccc(O)c(C(C)(C)C)c1, the Potency was 38.8 µM (active) and 34.7 µM (active).
With CCCCC(CC)COP(=O)(O)OCC(CC)CCCC (stereo not given) the Potency was “inactive”.
With Cc1cccc(N(C)C(=S)Oc2ccc3c(c2)C2CCC3C2)c1 (stereo not given) the Potency was “inactive”.
With C[C@@H]1C[C@H]2[C@@H]3CCC4=CC(=O)C=C[C@]4(C)[C@@]3(Cl)[C@@H](O)C[C@]2(C)[C@@]1(OC(=O)c1ccco1)C(=O)CCl the Potency was “inactive”.
In the case of CCN(CC)CCCC(C)Nc1c2ccc(Cl)cc2nc2ccc(OC)cc12 (stereo not given), the Potency was 16.9 µM (active).
With COc1ccc(C(=O)/C(Br)=C\C(=O)O)cc1 the Potency was “inactive”.
With CNCc1cc(F)ccc1Oc1ccc(Cl)c(Cl)c1 the Potency was 54.9 µM (active).
With O=C(Nc1cccc([N+](=O)[O-])c1)c1cc2ccccc2cc1O the Potency was “inactive”.
For O=C1c2c(O)ccc(Nc3ccc(CCO)cc3)c2C(=O)c2c([N+](=O)[O-])ccc(O)c21, the Potency was “inactive”.
For O=C(O)c1c(Cl)cccc1Cl, the Potency was “inactive”.
With COc1cccc2c1C(=O)c1c(O)c3c(c(O)c1C2=O)C[C@@](O)(C(=O)CO)C[C@@H]3O[C@H]1C[C@H](N)[C@H](O[C@@H]2CCCCO2)[C@H](C)O1 the Potency was 23.9 µM (active).
With O=[N+]([O-])c1cc(Cl)c(Cl)c(Cl)c1Cl the Potency was “inactive”.
In the case of Clc1ccccc1C(c1ccccc1)(c1ccccc1)n1ccnc1, the Potency was 38.9 µM (active) and inactive.
For O=C1c2ccccc2Cc2ccccc21, the Potency was “inactive”.
For CCN(CCC#N)c1ccc(N=Nc2c(Cl)cc([N+](=O)[O-])cc2Cl)cc1, the Potency was “inactive”.
In the case of N=C1C=CC(=C(c2ccc(N)cc2)c2ccc(N)cc2)C=C1, the Potency was “inactive”.
With Cc1oc(-c2ccccc2)nc1CCC(=O)c1ccc(CC2SC(=O)NC2=O)cc1 (stereo not given) the Potency was “inactive”.
For OCCCCCCCCCCCCBr, the Potency was “inactive”.
With Oc1ccc2cc(SSc3ccc4cc(O)ccc4c3)ccc2c1 the Potency was “inactive”.
In the case of Fc1ccc(C(c2ccc(F)cc2)N2CCN(C/C=C/c3ccccc3)CC2)cc1, the Potency was “inactive”.
For C=C(C)C(=O)OCC(O)COc1ccc(C(C)(C)c2ccc(OCC(O)COC(=O)C(=C)C)cc2)cc1 (stereo not given), the Potency was “inactive”.
In the case of Cc1cc(O)c2ccccc2c1O, the Potency was 13.4 µM (active).
In the case of CC(C)n1nc(-c2cc3cc(O)ccc3[nH]2)c2c(N)ncnc21, the Potency was “inactive”.
